Shown are actives, neighbours in structure and some others; about 14% of the full set was active somewhere.
Pf growth 48h = Primary qHTS for delayed death inhibitors of the malarial parasite plastid, 48 hour incubation; P. falciparum luciferase growth in erythrocytes, 48 h; Potency, µM (highest dose often 28.7 µM), for inactives: at the highest dose activity change, negative = inhibition, hits mostly inhibitors; hit rate 5.9% among 310,000; AID 504832, 2011; note: potency is the fitted concentration of half-maximal effect
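Luciferase-expressing parasites in RBCs, 2% Hct / 0.1% parasitemia final; RPMI 1640 + 0.5% Albumax; 37 C, 5% CO2, one generation; luminescence read-out, lower signal = inhibition.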
Pf growth 96h = Primary qHTS for delayed death inhibitors of the malarial parasite plastid, 96 hour incubation. P. falciparum luciferase reporter growth, 96 h. Potency, µM (titrated, usually from 28.7 µM), for the others: at the highest dose activity change, negative = inhibition, most hits filed as inhibitors. hit rate 6.9% among 320,000. AID 504834, 2011; note: potency is the fitted concentration of half-maximal effect
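P. falciparum expressing integrated firefly luciferase, in erythrocytes at 2% hematocrit, 0.05% parasitemia, incubated with compounds 96 h at 37 C, 5% CO2. Growth inhibition read as loss of luminescence; two-generation exposure targets delayed-death apicoplast inhibitors.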
Sm TGR inh = qHTS Assay for the Inhibitors of Schistosoma Mansoni Peroxiredoxins; Potency, µM (top dose mostly 114 µM), inactives show at the highest dose activity change, negative = inhibition, most hits filed as inhibitors; Schistosoma mansoni thioredoxin glutathione reductase (TGR), Q962Y6; purified TGR, DTNB reduction, TNB absorbance 405 nm; hit rate 3% among 360,000; note: potency is the fitted concentration of half-maximal effect; nearly all actives have a fitted effect of over 60% in size
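TGR 20 nM + NADPH 100 uM (dispensed conc.), cpd preinc 15 min RT; start with NADPH (500 uM addition) then DTNB (15 mM addition). Kinetic TNB absorbance, 405 nm filter. Four-parameter Hill fit across titration.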
HCMV inh = qHTS Assay for inhibitors of the human cytomegalovirus (HCMV) | activity change, negative = inhibition, % at 57.5 µM | hit rate 4.5% among 410,000 | HFF cells, HCMV-luciferase reporter, 72 h; hits give low values; in the data active = activity change below about -60%; inconclusive = no clear call, values can overlap the other calls; inactive = above about -39%
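Two-dose cell screen: HFF monolayers treated with compounds and infected with luciferase-expressing HCMV at 1 PFU/cell, 72 h at 37C, then lysed for luciferase measurement.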
FBPA Giardia inh = qHTS Assay for Inhibitors of Fructose-1,6-bisphosphate Aldolase from Giardia Lamblia | A8B2U2 | purified Giardia FBPA | Potency, µM (top dose mostly 59.6 µM), inactives show at the top dose activity, negative = inhibition, usual class: inhibitors | hit rate 0.71% among 290,000; note: potency is the fitted concentration of half-maximal effect; nearly all actives have a fitted effect of over 55% in size
Target sequence (A8B2U2 whole entry, looked up): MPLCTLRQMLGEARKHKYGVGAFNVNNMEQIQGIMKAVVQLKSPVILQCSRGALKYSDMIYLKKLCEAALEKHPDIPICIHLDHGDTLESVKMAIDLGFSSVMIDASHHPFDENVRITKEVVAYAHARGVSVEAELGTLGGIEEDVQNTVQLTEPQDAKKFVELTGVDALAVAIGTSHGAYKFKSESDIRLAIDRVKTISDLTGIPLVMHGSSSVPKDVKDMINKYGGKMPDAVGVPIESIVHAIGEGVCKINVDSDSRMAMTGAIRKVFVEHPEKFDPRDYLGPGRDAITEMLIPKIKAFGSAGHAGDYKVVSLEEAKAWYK
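Giardia FBPA (40 nM reagent) was preincubated 10 min at RT with compound (up to 57.5 uM final), then substrate plus GAPDH/TPI/NAD/arsenate coupling system with diaphorase/resazurin was added; resorufin fluorescence (525/598 nm) was read after 20 min.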
* = called active by the depositor; [ ] = remark or other dose. Unless noted, calls come from the whole dose curve; as a rule, active = well fitted curve in the direction sought with a large enough effect; inconclusive = small, poorly fitted or top-dose-only effect, or another doubt; inactive = no such curve, though single readings can be large; an effect the other way counts as inactive or inconclusive. % is set by controls: 0 for no effect and ±100 for the full control effect.

How did CCOc1ccc(C(=O)OCc2cc(=O)n3nc(C(C)C)sc3n2)cc1 do in these assays?
Sm TGR inh: -0.3%; HCMV inh: -12.4

Results for Cc1noc(C)c1C(=O)NCc1ccco1 ?
Pf growth 48h: 9.7%; Sm TGR inh: -16.8%; HCMV inh: 23.1; FBPA Giardia inh: 3.9%

How did CCC(=O)Nc1ccc(NC(=O)c2cccc(OC)c2)nc1 do in these assays?
Pf growth 48h: 391.9%; Pf growth 96h: -7.8%; Sm TGR inh: -7.2%; HCMV inh: 73.8; FBPA Giardia inh: 0.3%

What do the screens show for `CCN(CC)C1CC(=O)N(c2cccc(C)c2)C1=O` (centres undefined)?
Pf growth 48h: 9.4%; Pf growth 96h: inconclusive; Sm TGR inh: 3.55µM*; FBPA Giardia inh: -1.3%

Results for O=C(COC(=O)c1c2c(nc3ccccc13)CCN(Cc1ccccc1)C2)Nc1c(F)cccc1F ?
Pf growth 48h: 0.0%; Pf growth 96h: 10.4µM*; Sm TGR inh: 4.1%; HCMV inh: -96.3*; FBPA Giardia inh: 5.6%

What do the screens show for `CCCOc1ccc(N2CC(C(=O)Nc3ccccc3C(=O)NCc3ccco3)CC2=O)cc1` (centres undefined)?
Pf growth 48h: 9.28µM*; Pf growth 96h: 15.8%; Sm TGR inh: -1.1%; HCMV inh: 46.7; FBPA Giardia inh: 1.0%

How did COc1cccc(C(=O)NNC(=S)NC2CCCCC2)c1 do in these assays?
Pf growth 48h: 183.9%; Pf growth 96h: inconclusive; Sm TGR inh: 5.1%; HCMV inh: -5.5; FBPA Giardia inh: 8.5%

How did O=C1c2[nH]nc(-c3ccccc3)c2C(c2ccccc2)N1c1cccc(C(F)(F)F)c1 (centres undefined) do in these assays?
Sm TGR inh: 9.9%; HCMV inh: -108.1*

How did Clc1ccc(CCNc2ncnc3c2nnn3Cc2ccccc2)cc1 do in these assays?
Pf growth 48h: -12.2%; Pf growth 96h: inconclusive; Sm TGR inh: -25.9%; HCMV inh: 8.2; FBPA Giardia inh: -6.1%

What do the screens show for `COc1ccc(CCNC(=O)CN2C(=O)COc3ccc(S(=O)(=O)N4CCOCC4)cc32)cc1OC`?
Pf growth 48h: -2.6%; Pf growth 96h: 23.8%; Sm TGR inh: -0.3%; HCMV inh: -11.4

Results for C=CCNC(=O)C1CC1(c1ccc(C)cc1)c1ccc(C)cc1 (centres undefined) ?
Pf growth 48h: inconclusive; Pf growth 96h: 1.8%; Sm TGR inh: 3.7%; HCMV inh: -29.8; FBPA Giardia inh: 4.7%

What do the screens show for `CN(CC(=O)NC(=O)NCc1ccco1)Cc1nc2ccccc2c(=O)[nH]1`?
Pf growth 48h: -6.3%; Pf growth 96h: 15.3%[5.75 µM]; Sm TGR inh: inconclusive; HCMV inh: -12.9; FBPA Giardia inh: inconclusive

Results for Cc1ccc(Nc2nc(Cl)nc(N(C)C#N)n2)cc1 ?
Pf growth 48h: 17.7%; Pf growth 96h: 7.38µM*; Sm TGR inh: -2.1%; HCMV inh: 28.2; FBPA Giardia inh: -2.8%

What do the screens show for `COc1ccc(C2=NN(C(=O)CSc3nc4ncc(Cl)cc4[nH]3)C(c3ccco3)C2)cc1` (centres undefined)?
Pf growth 48h: inconclusive; Pf growth 96h: inconclusive; Sm TGR inh: 28.2µM*; HCMV inh: 84.0; FBPA Giardia inh: -5.4%

How did N#C/C(=C\c1ccc(O)c([N+](=O)[O-])c1)C(=O)NCc1ccccc1 do in these assays?
Pf growth 48h: -44.0%; Pf growth 96h: 47.8%; Sm TGR inh: 3.7%; HCMV inh: -2.4; FBPA Giardia inh: 24.1%

What do the screens show for `C(=C\c1ccccc1)/CN1CCN(C(c2ccccc2)c2ccccc2)CC1`?
Pf growth 48h: -8.1%; Pf growth 96h: 4.0%; Sm TGR inh: -15.2%; HCMV inh: inconclusive; FBPA Giardia inh: -5.4%

Results for CCc1cc(C(=O)N2CCN(S(=O)(=O)c3ccccc3F)CC2)sc1C ?
Pf growth 48h: inconclusive; Pf growth 96h: inconclusive; Sm TGR inh: 5.2%; HCMV inh: 0.0

What do the screens show for `Cn1nc(-c2ccc(C(=O)N3CCN(Cc4ccccc4)CC3)cc2)c2ccccc2c1=O`?
Pf growth 96h: 13.1µM*; Sm TGR inh: -5.1%; HCMV inh: -22.4; FBPA Giardia inh: -2.0%

What do the screens show for `COc1ccc(C(=O)C[n+]2ccc(-c3nnc4n3CCCCC4)cc2)cc1`?
Pf growth 48h: 9.7%; Pf growth 96h: 8.5%; Sm TGR inh: -10.2%; HCMV inh: -33.1; FBPA Giardia inh: -17.2%

Results for COc1cccc(-c2nc(SCC(=O)NCC3CCCO3)c(-c3ccc(Cl)cc3)[nH]2)c1 (centres undefined) ?
Sm TGR inh: -0.3%; HCMV inh: -21.1

What do the screens show for `COc1ccc(-c2coc3c(CN4CCCCC4)c(O)c(CN4CCCCC4)c(O)c3c2=O)cc1`?
Pf growth 48h: 5.86µM*; Pf growth 96h: 88.4%; Sm TGR inh: -30.0%; FBPA Giardia inh: -8.2%

How did Cc1c(Cc2ccccc2)c(=O)oc2cc(OCC(=O)NCC3CCC(C(=O)O)CC3)ccc12 (centres undefined) do in these assays?
Pf growth 48h: inconclusive; Pf growth 96h: 11.7µM*; Sm TGR inh: -12.9%; HCMV inh: 10.4; FBPA Giardia inh: -2.0%

What do the screens show for `O=C(CCCN1C(=O)C(c2ccccc2)Oc2cccnc21)Nc1ccc(Br)cc1F` (centres undefined)?
Sm TGR inh: -1.8%; HCMV inh: -104.9*

How did Cc1c(C(=O)Nc2ccc(-c3nc4cc(Cl)ccc4o3)cc2)oc2ccccc12 do in these assays?
Sm TGR inh: -5.5%; HCMV inh: -18.3

How did CC(=O)N1CCOc2ccc(S(=O)(=O)N3CCC(C(=O)NCc4ccc(Cl)cc4)CC3)cc21 do in these assays?
HCMV inh: -14.7

What do the screens show for `CCCC(c1nnnn1C1CCCC1)N1CCN(C(=O)c2ccco2)CC1` (centres undefined)?
Pf growth 48h: 11.7µM*; Pf growth 96h: inconclusive; Sm TGR inh: -6.4%; HCMV inh: inconclusive; FBPA Giardia inh: 11.1%

How did Cc1cc(C)c2c(CC(=O)NC3CCS(=O)(=O)C3)coc2c1 (centres undefined) do in these assays?
Pf growth 48h: 22.2%; Pf growth 96h: inconclusive; Sm TGR inh: -8.8%; HCMV inh: active; FBPA Giardia inh: -0.8%

How did Cc1ccc(Cn2ncc3c(N4CCN(c5ccccc5C)CC4)ncnc32)cc1 do in these assays?
Pf growth 48h: 13.1µM*; Pf growth 96h: inconclusive; Sm TGR inh: 9.1%; HCMV inh: -14.3; FBPA Giardia inh: 0.0%

Results for C[C@]12CCC3[C@@H](CC[C@@H]4C[C@H](O)CC[C@]34C)[C@@H]1CCC2=O (some centres undefined) ?
Pf growth 48h: -7.4%; Pf growth 96h: 4.3%; Sm TGR inh: 1.1%; HCMV inh: -74.7*
